Experiment [1] has as its target human Peroxisome Proliferator-activated Receptor alpha (PPARa), PPARA (gene 5465) (UniProt Q07869). Put plainly: ATG_PPARa_TRANS: Attagene TRANS-FACTORIAL HepG2 Assay for human Peroxisome Proliferator-activated Receptor alpha (PPARa) (AID 2283001).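 On AC50: potency for gain of reporter signal over DMSO so agonist or activator.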 In a few lines: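 Reporter transcripts from GAL4-UAS units in transfected HepG2 were quantified 24 h after dosing. Detection used reverse transcription, PCR, fluorescent primer extension and capillary electrophoresis, with DMSO as baseline.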

Read-out in experiment [2]: Intercellular Adhesion Molecule 1 (ICAM1), ICAM1 (gene 3383)
In words: BSK_3C_ICAM1: BioMAP Diversity Plus: 3C Assay for Intercellular Adhesion Molecule 1 (ICAM1) Biomarker Activity (AID 2283003; active means hit-call score of the fitted dose curve at least 0.9, where 1 is the maximum; inactive means score below 0.9). The note with it: primary human endothelial cells (HUVEC); actives raise or lower the signal. In outline:
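Human vascular endothelial primary cells, 3C conditions, 24 h treatment. ICAM-1 by ELISA.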

Experiment [3] concerns the target human Retinoic Acid Receptor beta (RARb), RARB (gene 5915) (UniProt P10826). In words: ATG_RARb_TRANS: Attagene TRANS-FACTORIAL HepG2 Assay for human Retinoic Acid Receptor beta (AID 2283004). In outline:
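HepG2 cells were transiently transfected with GAL4-UAS reporter units that report activity of exogenous chimeric NR-Gal4 proteins, then exposed to compound for 24 h. Reporter mRNA was quantified by RT-PCR with capillary electrophoresis fluorescence, as gain of signal over DMSO.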

Experiment [4] addresses Retinoic acid receptor alpha (Homo sapiens) (UniProt P10276). In words: ATG_RARa_TRANS: Attagene TRANS-FACTORIAL HepG2 Assay for human Retinoic Acid Receptor alpha (RARa) (AID 2283005). In outline:
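Reporter transcripts, measured by RT-PCR with fluorescent labeling and capillary electrophoresis after 24 h dosing, reflect activity of an exogenous human RARa–GAL4 fusion in transiently transfected HepG2. Fitted for increase relative to DMSO.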

Experiment [5] is described as follows: BSK_3C_Proliferation: Cell Proliferation Assessment in the BioMAP Diversity Plus: 3C Assay (AID 2283006; active means hit-call score of the fitted dose curve at least 0.9, where 1 is the maximum; inactive means score below 0.9;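 on AC50: potency may reflect either rise or fall in cell number versus DMSO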). The note with it: primary human endothelial cells (HUVEC). In a few lines: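 Proliferation of human vascular endothelial primary cells after 48 h dosing, quantified as SRB-stained protein at 560 nm relative to DMSO.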
For experiment [6], the target named is Peroxisome proliferator-activated receptor gamma (Homo sapiens) (UniProt P37231). Put plainly: ATG_PPARg_TRANS: Attagene TRANS-FACTORIAL HepG2 Assay for human Peroxisome Proliferator-activated Receptor-gamma (PPARg) (AID 2283007). In outline: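 Liver-derived HepG2 cells expressing an exogenous NR-Gal4 chimera alongside GAL4-UAS reporter genes; 24 h exposure. Fluorescence of reporter RT-PCR products, separated by capillary electrophoresis, gives mRNA induction relative to DMSO.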

The target in experiment [7] is Nuclear receptor subfamily 1 group I member 2 (Homo sapiens) (UniProt O75469). In words: ATG_PXR_TRANS: Attagene TRANS-FACTORIAL HepG2 Assay for human Pregnane X Receptor (PXR) (AID 2283008). In a few lines: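 HepG2 cells transiently transfected with multiple reporter units, here a PXR-GAL4 chimera driving a GAL4-UAS reporter; 24 h compound exposure. Reporter mRNA measured by RT-PCR, FAM labelling and capillary electrophoresis; gain of signal fitted against DMSO baseline.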

Experiment [8] has as its target human Retinoic Acid Receptor gamma (RARg), RARG (gene 5916) (UniProt P13631). In words: ATG_RARg_TRANS: Attagene TRANS-FACTORIAL HepG2 Assay for human Retinoic Acid Receptor gamma (RARg) (AID 2283009).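 On AC50: AC50 is for reporter induction above DMSO meaning RARg activation.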 In outline: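 HepG2, RARg-GAL4 TRANS system, 24 h exposure; reporter mRNA by RT-PCR + CE fluorescence; increase over DMSO.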
The target of experiment [9] is human RAR-related Orphan Receptor beta (RORb), RORB (gene 6096) (UniProt Q92753). Put plainly: ATG_RORb_TRANS: Attagene TRANS-FACTORIAL HepG2 Assay for human RAR-related Orphan Receptor beta (RORb) (AID 2283010). In a few lines:
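In this TRANS-format test, human HepG2 cells express chimeric NR-Gal4 fusion proteins driving GAL4-UAS reporters. After 24 h dosing, reporter transcripts are measured by fluorescent RT-PCR/capillary electrophoresis, with DMSO as negative control.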

The target of experiment [10] is human Peroxisome Proliferator-activated Receptor delta (PPARd), PPARD (gene 5467) (UniProt Q03181). Put plainly: ATG_PPARd_TRANS: Attagene TRANS-FACTORIAL HepG2 Assay for human Peroxisome Proliferator-activated Receptor delta (PPARd) (AID 2283002). In a few lines:
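Transient HepG2 transfection (multiple GAL4-UAS RTUs, chimeric receptor-Gal4); 24 h dosing; total RNA → oligo(dT) RT → PCR → 6-FAM primer extension → HpaI cut → CE. Positive direction vs DMSO.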

Structures are written as SMILES. Several values for one entry are separate records, joined by “and”; a condition that tells them apart may be missing. Identical values can stand only once. Inconclusive results are not listed. Some structures have more than one record in an assay (separate samples or runs), and their calls can disagree. Activity calls are given as the source filed them. How the source made its calls, unless noted: active means hit-call score of the fitted dose curve at least 0.9, where 1 is the maximum; inconclusive means response in the unintended direction; inactive means score below 0.9.

The term AC50 denotes the midpoint of the concentration-response curve, whichever way the signal moves.

Sequence of human RAR-related Orphan Receptor beta (RORb), RORB (gene 6096) (Q92753 whole entry, looked up, the tested form may be a part): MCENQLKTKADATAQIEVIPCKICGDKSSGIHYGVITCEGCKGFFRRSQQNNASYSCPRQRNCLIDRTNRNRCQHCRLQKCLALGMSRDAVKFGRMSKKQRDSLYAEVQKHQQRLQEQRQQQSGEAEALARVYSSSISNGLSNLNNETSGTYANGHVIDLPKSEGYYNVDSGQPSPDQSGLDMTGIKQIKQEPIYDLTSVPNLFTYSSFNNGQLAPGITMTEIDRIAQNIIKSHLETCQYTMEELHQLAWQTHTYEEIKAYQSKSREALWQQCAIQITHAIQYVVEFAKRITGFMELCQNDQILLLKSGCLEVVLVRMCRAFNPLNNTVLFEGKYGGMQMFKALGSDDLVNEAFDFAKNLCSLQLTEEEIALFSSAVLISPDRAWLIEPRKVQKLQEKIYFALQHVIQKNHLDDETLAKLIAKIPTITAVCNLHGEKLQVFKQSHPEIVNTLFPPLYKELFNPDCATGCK
Sequence of human Peroxisome Proliferator-activated Receptor delta (PPARd), PPARD (gene 5467) (Q03181 whole entry, looked up, the tested form may be a part): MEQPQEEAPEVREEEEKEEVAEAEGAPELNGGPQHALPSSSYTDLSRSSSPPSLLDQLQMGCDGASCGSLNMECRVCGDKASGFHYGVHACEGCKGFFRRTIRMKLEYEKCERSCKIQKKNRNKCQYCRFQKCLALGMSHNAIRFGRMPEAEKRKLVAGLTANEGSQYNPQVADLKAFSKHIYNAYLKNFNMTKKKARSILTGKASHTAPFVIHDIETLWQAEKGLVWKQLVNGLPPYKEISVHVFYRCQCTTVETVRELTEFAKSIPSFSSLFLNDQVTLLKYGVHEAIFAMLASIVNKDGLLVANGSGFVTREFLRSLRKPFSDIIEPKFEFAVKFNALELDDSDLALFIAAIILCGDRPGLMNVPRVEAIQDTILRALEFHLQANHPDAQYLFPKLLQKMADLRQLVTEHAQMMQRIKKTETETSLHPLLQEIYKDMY
Sequence of human Peroxisome Proliferator-activated Receptor alpha (PPARa), PPARA (gene 5465) (Q07869 whole entry, looked up, the tested form may be a part): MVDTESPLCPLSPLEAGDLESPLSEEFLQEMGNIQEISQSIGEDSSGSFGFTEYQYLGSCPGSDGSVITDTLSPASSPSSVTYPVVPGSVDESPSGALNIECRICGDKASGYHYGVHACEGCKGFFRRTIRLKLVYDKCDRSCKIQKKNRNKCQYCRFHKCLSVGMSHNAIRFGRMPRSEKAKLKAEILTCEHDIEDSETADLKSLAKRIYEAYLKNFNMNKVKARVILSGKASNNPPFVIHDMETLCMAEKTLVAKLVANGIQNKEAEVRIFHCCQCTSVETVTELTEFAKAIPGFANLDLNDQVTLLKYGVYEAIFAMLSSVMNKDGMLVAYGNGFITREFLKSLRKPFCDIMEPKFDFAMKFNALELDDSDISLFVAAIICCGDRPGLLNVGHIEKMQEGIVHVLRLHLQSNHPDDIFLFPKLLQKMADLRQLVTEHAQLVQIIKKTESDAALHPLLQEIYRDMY
Sequence of Retinoic acid receptor alpha (Homo sapiens) (P10276 whole entry, looked up, the tested form may be a part): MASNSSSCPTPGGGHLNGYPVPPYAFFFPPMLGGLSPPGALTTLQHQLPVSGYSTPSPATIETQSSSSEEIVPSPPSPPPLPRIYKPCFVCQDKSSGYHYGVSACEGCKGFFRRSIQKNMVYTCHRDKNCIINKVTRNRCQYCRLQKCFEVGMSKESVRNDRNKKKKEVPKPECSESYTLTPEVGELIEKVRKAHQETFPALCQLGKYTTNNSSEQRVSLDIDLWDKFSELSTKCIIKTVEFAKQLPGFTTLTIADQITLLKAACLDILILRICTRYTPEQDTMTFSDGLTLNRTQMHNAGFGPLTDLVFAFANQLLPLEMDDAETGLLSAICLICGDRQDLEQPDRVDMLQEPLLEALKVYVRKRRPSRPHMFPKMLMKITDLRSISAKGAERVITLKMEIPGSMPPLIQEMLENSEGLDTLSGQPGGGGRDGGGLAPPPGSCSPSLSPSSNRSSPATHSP
Sequence of Peroxisome proliferator-activated receptor gamma (Homo sapiens) (P37231 whole entry, looked up, the tested form may be a part): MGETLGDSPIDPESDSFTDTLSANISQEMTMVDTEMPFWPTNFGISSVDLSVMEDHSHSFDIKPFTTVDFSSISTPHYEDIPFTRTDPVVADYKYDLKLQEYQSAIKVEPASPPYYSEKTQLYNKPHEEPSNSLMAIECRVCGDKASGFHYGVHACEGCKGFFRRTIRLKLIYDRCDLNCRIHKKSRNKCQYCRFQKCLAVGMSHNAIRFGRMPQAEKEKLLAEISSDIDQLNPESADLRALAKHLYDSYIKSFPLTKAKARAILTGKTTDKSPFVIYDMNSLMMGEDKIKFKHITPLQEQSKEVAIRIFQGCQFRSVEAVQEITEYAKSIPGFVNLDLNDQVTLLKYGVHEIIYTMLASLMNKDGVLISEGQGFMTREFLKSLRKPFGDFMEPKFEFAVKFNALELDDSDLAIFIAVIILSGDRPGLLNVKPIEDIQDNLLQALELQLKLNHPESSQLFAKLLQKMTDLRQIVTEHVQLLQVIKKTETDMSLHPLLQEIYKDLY
Sequence of Nuclear receptor subfamily 1 group I member 2 (Homo sapiens) (O75469 whole entry, looked up, the tested form may be a part): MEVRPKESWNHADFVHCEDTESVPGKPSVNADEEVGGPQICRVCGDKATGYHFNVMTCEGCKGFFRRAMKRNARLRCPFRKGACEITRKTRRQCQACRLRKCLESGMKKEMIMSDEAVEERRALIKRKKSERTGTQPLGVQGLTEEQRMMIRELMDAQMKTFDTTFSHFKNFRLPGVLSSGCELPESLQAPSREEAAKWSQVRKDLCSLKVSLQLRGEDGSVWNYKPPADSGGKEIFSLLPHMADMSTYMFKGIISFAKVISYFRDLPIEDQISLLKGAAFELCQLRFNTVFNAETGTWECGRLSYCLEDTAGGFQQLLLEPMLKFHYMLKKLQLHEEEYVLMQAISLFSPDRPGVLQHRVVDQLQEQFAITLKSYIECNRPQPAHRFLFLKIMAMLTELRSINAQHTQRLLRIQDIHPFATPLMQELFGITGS
Sequence of human Retinoic Acid Receptor gamma (RARg), RARG (gene 5916) (P13631 whole entry, looked up, the tested form may be a part): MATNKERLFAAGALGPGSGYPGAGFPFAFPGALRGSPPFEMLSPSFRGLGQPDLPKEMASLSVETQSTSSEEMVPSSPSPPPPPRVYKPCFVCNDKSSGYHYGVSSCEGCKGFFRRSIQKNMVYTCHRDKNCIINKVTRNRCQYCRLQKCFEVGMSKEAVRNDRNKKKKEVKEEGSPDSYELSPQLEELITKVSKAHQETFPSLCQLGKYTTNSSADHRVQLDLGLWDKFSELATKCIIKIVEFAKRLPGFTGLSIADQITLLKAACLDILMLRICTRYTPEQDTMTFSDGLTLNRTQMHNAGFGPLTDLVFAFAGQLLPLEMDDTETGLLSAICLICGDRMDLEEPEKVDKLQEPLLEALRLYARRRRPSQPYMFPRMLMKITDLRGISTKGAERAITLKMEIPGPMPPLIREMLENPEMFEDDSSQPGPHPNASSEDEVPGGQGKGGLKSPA
Sequence of human Retinoic Acid Receptor beta (RARb), RARB (gene 5915) (P10826 whole entry, looked up, the tested form may be a part): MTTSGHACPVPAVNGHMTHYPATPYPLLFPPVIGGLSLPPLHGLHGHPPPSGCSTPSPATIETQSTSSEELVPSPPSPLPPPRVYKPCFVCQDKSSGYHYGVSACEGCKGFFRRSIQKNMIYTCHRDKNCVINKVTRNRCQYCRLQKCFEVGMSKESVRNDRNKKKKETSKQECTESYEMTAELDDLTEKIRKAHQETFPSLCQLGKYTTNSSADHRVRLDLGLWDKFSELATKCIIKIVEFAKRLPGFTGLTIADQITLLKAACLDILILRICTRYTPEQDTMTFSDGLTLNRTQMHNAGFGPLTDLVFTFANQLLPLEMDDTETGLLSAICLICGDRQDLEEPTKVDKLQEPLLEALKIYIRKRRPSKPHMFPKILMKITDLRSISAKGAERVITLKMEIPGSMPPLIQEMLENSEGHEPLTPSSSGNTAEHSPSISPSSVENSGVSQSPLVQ

For the compound `ClC1=C(Cl)[C@]2(Cl)[C@@H]3[C@H]4C[C@H]([C@@H]5O[C@H]45)[C@@H]3[C@@]1(Cl)C2(Cl)Cl`, the outcome in [1], in experiment [2], in experiment [4], in [6] and in [7] was inactive. The AC50 in [3] was 0.859 µM (active); in experiment [5], 8.62 µM (active); in [8] it was 0.937 µM (active).

In the case of `Oc1c(Cl)c(Cl)c(Cl)c(Cl)c1Cl`, the result in [1], in experiment [2], in experiment [4], in experiment [7], in [8] and in [9] was inactive. The AC50 in experiment [2] is 33.7 µM (active); in [5] it was 15.4 µM (active) and 14.7 µM (active); in experiment [6] it was 4.28 µM (active) and 2.53 µM (active) and 7.91 µM (active); in [7] it was 13.8 µM (active) and 3.3 µM (active).

As for `CCCCCCCCOC(=O)c1ccccc1C(=O)OCCCCCCCC`, the compound was called inactive in experiment [1], in [2], in experiment [4], in experiment [5] and in [7]. The AC50 in experiment [6] was 38.4 µM (active).

As for `Cc1ccccc1[N+](=O)[O-]`, the call in experiment [1] and in experiment [2] was inactive.

For `Cc1cc(-c2ccc(N)c(C)c2)ccc1N`, the call in experiment [1], in experiment [2], in [3], in experiment [4], in experiment [5] and in experiment [6] was inactive. For the same compound, the compound was called inactive in [7] and in experiment [8]. Also, the concentration at half-maximal activity (AC50) in experiment [6] was 100 µM (active).

With `NS(=O)(=O)C(F)(F)C(F)(F)C(F)(F)C(F)(F)C(F)(F)C(F)(F)C(F)(F)C(F)(F)F`, the half-maximal activity concentration (AC50) was 88.4 µM (active) in experiment [1]; 56.8 µM (active) and 51.5 µM (active) in [2]; 30.3 µM (active) and 38.9 µM (active) in [5]; 100 µM (active) and 59 µM (active) and 41.8 µM (active) in [6]. In addition, the compound was called inactive in experiment [1], in experiment [10], in [2], in experiment [3], in [4] and in [7]. The compound was called inactive in experiment [8] and in experiment [9].

Consider `c1ccc(-c2ccccc2)cc1`, for which the outcome in experiment [1], in experiment [10], in experiment [2], in experiment [5] and in [7] was inactive.

`ClC(Cl)=C(c1ccc(Cl)cc1)c1ccc(Cl)cc1`: the figures for the AC50 in [1], in experiment [2] and in [7] were 26.2 µM (active), 34 µM (active) and 6.11 µM (active) [middle of 4 runs], respectively. Also, the compound was called inactive in [1], in experiment [10], in [6] and in experiment [9].

Consider `O=NN(c1ccccc1)c1ccccc1`, for which the result in [1], in experiment [10], in experiment [2] and in experiment [6] was inactive. Further, the AC50 in [7] was 29.9 µM (active).

Take `Cc1cc2c3c(c1)C(c1ccccc1)=N[C@@H](NC(=O)c1ccncc1)C(=O)N3CC2`: the outcome in [1], in experiment [10], in [2], in experiment [3], in experiment [5] and in experiment [8] was inactive. In addition, the compound was classed as inactive in experiment [9]. In addition, the concentration at half-maximal activity (AC50) was 1.71 µM (active) in [6] and 2.54 µM (active) in [7].

Turning to `COS(=O)(=O)OC`, the call in experiment [1], in [10], in [2] and in [9] was inactive.

For the compound `Clc1ccc(C(c2ccccc2Cl)C(Cl)(Cl)Cl)cc1` (stereo not drawn), the call in experiment [1], in experiment [10], in [6], in experiment [7], in experiment [8] and in [9] was inactive. The half-maximal activity concentration (AC50) in experiment [2] was 21.7 µM (active); in experiment [7] it was 3.39 µM (active) and 2.82 µM (active) and 3.97 µM (active).

For the compound `Cc1ccc(O)c(C)c1`, the compound was called inactive in experiment [1], in experiment [10], in experiment [2], in [3], in [6] and in experiment [9].

On to `COc1ccc(O)c(C(C)(C)C)c1`, for which the call in [1], in [2], in experiment [3], in [4], in [5] and in experiment [6] was inactive. Moreover, in experiment [8], the compound was classed as inactive. In experiment [7], the AC50 is 4.55 µM (active).

`CC(C)(c1ccccc1)c1ccc(O)cc1`: the compound was called inactive in experiment [1], in [10], in [3], in experiment [4], in experiment [6] and in experiment [8]. Moreover, the compound was classed as inactive in [9]. The concentration at half-maximal activity (AC50) in experiment [2] was 36.4 µM (active); in [6], 18.3 µM (active); in experiment [7], 2.93 µM (active) [middle of 4 runs].

For `Clc1ccc(Cl)cc1`, the call in experiment [1], in experiment [10], in [2], in [3], in [5] and in experiment [6] was inactive. The compound was classed as inactive in experiment [7], in experiment [8] and in experiment [9].
